# PubChem BioAssay (NCATS)
# Where “and” joins values, the source holds several entries; their conditions need not be identical. Equal entries are not always repeated. Results filed as inconclusive are left out. A call without a number means that no potency is given here. A structure can be active in one record and inactive in another. Calls of active or inactive are those of the source. Unless noted, calls follow the shape of the dose curve; as a rule, active = well fitted curve in the direction sought with a large enough effect; inconclusive = small, poorly fitted or top-dose-only effect, or another doubt; inactive = no such curve, though single readings can be large; an effect the other way counts as inactive or inconclusive.
# Experiments:
# [1] = target: Calcium and integrin-binding protein 1 (Homo sapiens) (UniProt Q99828); assay: Primary qHTS for Identification of Calcium Integrin Binding Protein 1 (CIB1) Competitor (AID 1508620);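 also: GST tagged CIB1 binding a fluorescein labelled alphaIIb integrin peptide tracer; top concentration of the series differs between compounds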
# Summary of the method: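 CIB1-GST (1 uM final) and compound incubated 15 min at room temperature before adding FITC-alphaIIb peptide tracer (100 nM final). Competition for binding read by fluorescence polarization (ex 480, em 540) after another 15 min at room temperature.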
# [2] = Primary qHTS for small molecule stabilizers of the endoplasmic reticulum resident proteome: Secreted ER Calcium Modulated Protein (SERCaMP) assay (AID 1508630)
# Summary of the method: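 The SH-SY5Y reporter protocol was run at 3 concentrations up to 38.3 uM (primary) or 11 concentrations (follow-up): 16 h compound, 100 nM thapsigargin for 4 h, then extracellular luciferase luminescence.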
# [3] = Primary qHTS for inhibitors of nuclear receptor binding SET domain protein 2 (NSD2) in an RCH-ACV wild type WT cells (2C) (AID 1645877); also: nearly all actives have a fitted effect of over 70% in size; also: potency is read from the fitted curve at half-maximal effect
# [4] = target: Cytochrome P450 2D6 (Homo sapiens) (UniProt P10635); assay: Cytochrome P450 family 2 subfamily D member 6 (CYP2D6) small molecule antagonists: luciferase biochemical (cell-free) qHTS assay (AID 1645840; active = well fitted curve in the direction sought with a large enough effect in the repeat runs; an effect the other way counts as inactive or inconclusive; also: nearly all actives have a fitted effect of over 55% in size; also: potency is read from the fitted curve at half-maximal effect)
# Summary of the method: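 P450-Glo CYP2D6 system: proluciferin substrate converted by enzyme to luciferin, read by luminescence proportional to activity. Enzyme-substrate mix with compound 10 min at room temperature, then NADPH regeneration 1 h before detection reagent.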
# [5] = target: Cytochrome P450 2C9 (Homo sapiens) (UniProt P11712); assay: Cytochrome P450 family 2 subfamily C member 9 (CYP2C9) small molecule antagonists: luciferase biochemical (cell-free) qHTS assay (AID 1645842; active = well fitted curve in the direction sought with a large enough effect in the repeat runs; an effect the other way counts as inactive or inconclusive; also: nearly all actives have a fitted effect of over 55% in size; also: potency is read from the fitted curve at half-maximal effect)
# Summary of the method: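 P450-Glo CYP2C9 system: proluciferin substrate with enzyme in mix containing 0.4% BSA, 10 min at room temperature, then NADPH regeneration solution added and incubated 1 h at 37C. Detection reagent stopped reaction; luminescence read after 20 min as RLU.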
# [6] = Primary qHTS for inhibitors of nuclear receptor binding SET domain protein 2 (NSD2) in an isogenic RCH-ACV NSD2 p.E1099K mutant (9B) (AID 1645876); also: nearly all actives have a fitted effect of over 70% in size; also: potency is read from the fitted curve at half-maximal effect
# [7] = A High-Content qHTS Against Drug Library for the Identification of Small Molecules that Inhibit DYT1 Early Onset Primary Dystonia-Associated Cell Pathology (AID 1645839; calls by dose curve; also: series mostly up to about 46 µM)
# Summary of the method: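 High-content imaging quantified EGFP-TorsinA mislocalization in HEK293-derived cells inducibly expressing DYT1 mutant torsinA, after 48 h exposure to compound given together with tetracycline induction. Cell count served as a toxicity channel alongside %pathology.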
# [8] = target: Rap guanine nucleotide exchange factor 3 (Homo sapiens) (UniProt O95398); assay: Confirmatory qHTS for antagonist of cAMP-regulated guanine nucleotide exchange factor 3 (EPAC1) (AID 1645880); also: potency is read from the fitted curve at half-maximal effect; nearly all actives have a fitted effect of over 55% in size
# Summary of the method: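 Released BODIPY-GDP fluoresces less than Rap1-bound BODIPY-GDP; the signal is followed at 480/540 nm at 5-min intervals over 30 min, after 5 min at room temperature. Reactions contain 100 nM EPAC1, 250 nM RAP1B-BODIPY-GDP and 50 uM GDP; results are normalized to ATA and DMSO.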
# [9] = target: Rap guanine nucleotide exchange factor 3 (Homo sapiens) (UniProt O95398); assay: Confirmatory qHTS for agonist of cAMP-regulated guanine nucleotide exchange factor 3 (EPAC1) (AID 1645881);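 also: EPAC1 catalysed release of BODIPY-GDP from Rap1B seen as fluorescence loss; nearly all actives have a fitted effect of over 75% in size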
# [10] = target: Rap guanine nucleotide exchange factor 4 (Homo sapiens) (UniProt Q8WZA2); assay: Confirmatory qHTS for agonist of cAMP-regulated guanine nucleotide exchange factor 4 (EPAC2) (AID 1645884);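 also: nucleotide exchange releases bodipy-GDP from Rap1 and this lowers its fluorescence; nearly all actives have a fitted effect of over 65% in size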
# [11] = target: Rap guanine nucleotide exchange factor 4 (Homo sapiens) (UniProt Q8WZA2); assay: Confirmatory qHTS for antagonist of cAMP-regulated guanine nucleotide exchange factor 4 (EPAC2) (AID 1645885); also: nearly all actives have a fitted effect of over 25% in size
# [12] = target: Rap guanine nucleotide exchange factor 3 (Homo sapiens) (UniProt O95398); assay: Counterscreen qHTS for antagonist of cAMP-regulated guanine nucleotide exchange factor 3 (EPAC1) (AID 1645888)
# Summary of the method: (§1)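 Rap1B-BODIPY-GDP 250 nM + GDP 50 uM; cpds 7-pt, final 9.74 nM–152 uM (activator mode) or from 7.32 nM upwards (inhibitor mode); RT; FI 480/540 nm at 5 and 30 min, then ± cAMP, reread.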
# [13] = target: Rap guanine nucleotide exchange factor 3 (Homo sapiens) (UniProt O95398); assay: Counterscreen qHTS for agonist of cAMP-regulated guanine nucleotide exchange factor 3 (EPAC1) (AID 1645889); also: nearly all actives have a fitted effect of over 40% in size
# Summary of the method: as §1
# Chain of Cytochrome P450 2C9 (Homo sapiens) (P11712 whole entry, looked up): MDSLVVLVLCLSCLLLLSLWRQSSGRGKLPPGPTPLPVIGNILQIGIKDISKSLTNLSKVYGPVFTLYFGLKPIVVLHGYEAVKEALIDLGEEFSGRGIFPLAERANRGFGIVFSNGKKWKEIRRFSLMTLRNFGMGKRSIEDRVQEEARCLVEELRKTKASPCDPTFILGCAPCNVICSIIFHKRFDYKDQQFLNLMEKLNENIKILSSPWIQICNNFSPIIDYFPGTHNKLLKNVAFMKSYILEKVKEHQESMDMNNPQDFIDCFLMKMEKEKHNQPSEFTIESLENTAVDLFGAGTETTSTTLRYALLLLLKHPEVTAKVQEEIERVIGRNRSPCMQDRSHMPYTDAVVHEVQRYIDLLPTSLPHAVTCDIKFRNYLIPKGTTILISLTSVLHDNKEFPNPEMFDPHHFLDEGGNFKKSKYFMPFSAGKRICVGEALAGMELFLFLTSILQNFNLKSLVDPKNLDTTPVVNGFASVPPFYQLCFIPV
# Chain of Rap guanine nucleotide exchange factor 3 (Homo sapiens) (O95398 whole entry, looked up): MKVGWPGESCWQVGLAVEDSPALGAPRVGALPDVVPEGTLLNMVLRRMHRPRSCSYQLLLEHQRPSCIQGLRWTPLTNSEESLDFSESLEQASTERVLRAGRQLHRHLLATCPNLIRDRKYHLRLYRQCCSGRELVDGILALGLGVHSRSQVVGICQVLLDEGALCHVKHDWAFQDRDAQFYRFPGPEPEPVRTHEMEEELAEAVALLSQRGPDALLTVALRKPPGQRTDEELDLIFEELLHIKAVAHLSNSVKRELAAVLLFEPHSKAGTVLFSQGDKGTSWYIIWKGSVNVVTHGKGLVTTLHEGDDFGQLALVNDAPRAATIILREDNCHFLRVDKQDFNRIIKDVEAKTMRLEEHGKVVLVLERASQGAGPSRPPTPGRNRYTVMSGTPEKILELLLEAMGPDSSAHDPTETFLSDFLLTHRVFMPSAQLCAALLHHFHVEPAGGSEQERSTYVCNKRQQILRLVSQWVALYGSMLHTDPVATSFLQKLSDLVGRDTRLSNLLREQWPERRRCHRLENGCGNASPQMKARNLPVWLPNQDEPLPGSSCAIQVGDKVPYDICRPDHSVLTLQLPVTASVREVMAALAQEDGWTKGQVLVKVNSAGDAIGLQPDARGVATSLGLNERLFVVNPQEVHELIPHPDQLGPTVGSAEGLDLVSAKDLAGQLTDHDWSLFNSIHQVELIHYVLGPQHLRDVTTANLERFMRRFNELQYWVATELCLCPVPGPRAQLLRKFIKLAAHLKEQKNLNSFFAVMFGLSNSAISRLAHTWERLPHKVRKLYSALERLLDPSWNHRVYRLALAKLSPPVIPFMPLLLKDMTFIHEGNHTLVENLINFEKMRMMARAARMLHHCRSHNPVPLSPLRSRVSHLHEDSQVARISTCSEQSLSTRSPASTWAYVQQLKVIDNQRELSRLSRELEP
# Chain of Calcium and integrin-binding protein 1 (Homo sapiens) (Q99828 whole entry, looked up): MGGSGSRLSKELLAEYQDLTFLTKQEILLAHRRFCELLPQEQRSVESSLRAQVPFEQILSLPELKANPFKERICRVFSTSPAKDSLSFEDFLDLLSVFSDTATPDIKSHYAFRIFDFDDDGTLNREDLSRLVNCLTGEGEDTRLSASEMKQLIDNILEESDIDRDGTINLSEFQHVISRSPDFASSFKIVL
# Chain of Cytochrome P450 2D6 (Homo sapiens) (P10635 whole entry, looked up): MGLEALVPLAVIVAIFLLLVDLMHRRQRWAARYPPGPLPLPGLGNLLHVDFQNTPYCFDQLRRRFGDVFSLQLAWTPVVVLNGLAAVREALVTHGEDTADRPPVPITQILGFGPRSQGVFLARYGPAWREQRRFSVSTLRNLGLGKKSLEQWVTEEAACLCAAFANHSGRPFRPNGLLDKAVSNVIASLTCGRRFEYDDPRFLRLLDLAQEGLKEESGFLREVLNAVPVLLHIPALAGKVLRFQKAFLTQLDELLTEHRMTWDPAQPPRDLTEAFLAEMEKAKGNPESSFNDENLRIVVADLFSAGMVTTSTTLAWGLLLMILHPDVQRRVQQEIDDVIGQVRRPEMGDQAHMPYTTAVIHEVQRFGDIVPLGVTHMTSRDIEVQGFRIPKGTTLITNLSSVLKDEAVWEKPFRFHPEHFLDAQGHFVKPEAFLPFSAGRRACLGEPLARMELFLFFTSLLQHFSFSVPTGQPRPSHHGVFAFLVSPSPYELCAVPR
# Chain of Rap guanine nucleotide exchange factor 4 (Homo sapiens) (Q8WZA2 whole entry, looked up): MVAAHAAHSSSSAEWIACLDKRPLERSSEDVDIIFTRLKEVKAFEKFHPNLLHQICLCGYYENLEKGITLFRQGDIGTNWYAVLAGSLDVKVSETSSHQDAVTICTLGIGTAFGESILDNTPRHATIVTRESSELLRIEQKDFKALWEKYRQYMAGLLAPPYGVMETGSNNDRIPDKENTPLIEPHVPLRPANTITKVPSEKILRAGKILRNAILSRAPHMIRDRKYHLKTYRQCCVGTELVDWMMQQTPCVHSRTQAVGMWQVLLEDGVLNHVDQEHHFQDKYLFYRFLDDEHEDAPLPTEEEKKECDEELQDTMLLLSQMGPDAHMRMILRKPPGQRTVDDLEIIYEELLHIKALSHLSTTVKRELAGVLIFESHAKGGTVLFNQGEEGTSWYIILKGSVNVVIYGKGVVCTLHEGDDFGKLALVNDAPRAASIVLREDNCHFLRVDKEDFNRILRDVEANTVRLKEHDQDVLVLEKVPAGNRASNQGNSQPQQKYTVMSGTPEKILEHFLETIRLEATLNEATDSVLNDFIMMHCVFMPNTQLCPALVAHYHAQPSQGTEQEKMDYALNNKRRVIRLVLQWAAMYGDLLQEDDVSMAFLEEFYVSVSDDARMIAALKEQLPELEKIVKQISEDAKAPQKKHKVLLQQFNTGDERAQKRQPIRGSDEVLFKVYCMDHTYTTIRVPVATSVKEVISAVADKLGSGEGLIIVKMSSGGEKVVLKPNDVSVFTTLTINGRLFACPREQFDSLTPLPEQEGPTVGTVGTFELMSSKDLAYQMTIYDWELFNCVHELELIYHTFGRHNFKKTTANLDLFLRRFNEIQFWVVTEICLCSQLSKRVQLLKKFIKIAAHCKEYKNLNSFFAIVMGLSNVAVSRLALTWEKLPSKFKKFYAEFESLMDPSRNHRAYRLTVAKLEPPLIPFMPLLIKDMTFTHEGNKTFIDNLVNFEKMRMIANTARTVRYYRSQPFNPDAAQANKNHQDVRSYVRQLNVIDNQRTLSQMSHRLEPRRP
compound,measurement,setting,value
CCCC1OC2C[C@@H]3[C@H]4CCC5=CC(=O)C=C[C@]5(C)[C@H]4C(O)C[C@]3(C)[C@]2(C(=O)CO)O1 (stereo partly drawn),Potency,[1],inactive
same,Potency,[2],inactive
same,Potency,[3],0.0053 µM (active)
Cc1ccc2c(c1)C(=O)[C@]1(O)CCN(c3ccccc3)C1=N2,Potency,[1],inactive
same,Potency,[2],inactive
same,Potency,[3],23 µM (active)
COc1ccc(C=CC(=O)Nc2ccccc2C(=O)O)cc1OC,Potency,[1],inactive
same,Potency,[4],inactive
same,Potency,[5],16.9 µM (active)
CNC(=O)c1ccc2c(C(=Nc3cccc(CN(C)C)c3)c3ccccc3)c(O)[nH]c2c1,Potency,[1],inactive
same,Potency,[5],inactive
same,Potency,[6],16.3 µM (active) and 13.2 µM (active)
same,Potency,[3],16.6 µM (active)
O=C1C(c2c(O)[nH]c3ccccc23)=Nc2ccccc21,Potency,[1],inactive
same,Potency,[2],inactive
same,Potency,[6],8.93 µM (active) and inactive
same,Potency,[3],2.24 µM (active) and inactive
O=C(CC12CC3CC(CC(C3)C1)C2)Nc1cccc2nc(NCCNCCO)ccc12,Potency,[1],inactive
same,Potency,[5],inactive
same,Potency,[6],20.9 µM (active)
same,Potency,[3],20.9 µM (active)
Cc1ccc(C(=O)N(CCCN)[C@@H](c2nc3cc(Cl)ccc3c(=O)n2Cc2ccccc2)C(C)C)cc1,Potency,[1],inactive
same,Potency,[2],inactive
same,Potency,[6],0.0132 µM (active)
same,Potency,[3],0.0132 µM (active)
Nc1ccn([C@@H]2O[C@H](CO)[C@@H](O)[C@H]2O)c(=O)n1,Potency,[1],inactive
same,Potency,[2],inactive
same,Potency,[3],inactive
N#CC(c1ccnc(NCCc2cccnc2)n1)c1nc2ccccc2s1 (stereo not drawn),Potency,[1],inactive
same,Potency,[6],14.8 µM (active)
Cn1c(=O)c(-c2c(Cl)cccc2Cl)cc2cnc(Nc3cccc(C(=O)O)c3)nc21,Potency,[1],inactive
same,Potency,[4],inactive
same,Potency,[5],inactive
same,Potency,[6],inactive
same,Potency,[3],inactive
OC1CCC(Nc2ncc3nc(Nc4c(F)cc(F)cc4F)n([C@@H]4CCOC4)c3n2)CC1 (stereo partly drawn),Potency,[1],inactive
same,Potency,[2],inactive
same,Potency,[6],inactive
same,Potency,[3],inactive
c1cc(OCCN2CCCCC2)cc(-c2n[nH]c3ccc(-c4ncn[nH]4)cc23)c1,Potency,[1],inactive
same,Potency,[5],inactive
same,Potency,[6],16.6 µM (active)
same,Potency,[3],13.2 µM (active)
CCOC(=O)c1c(CSc2ccccc2)n(C)c2cc(Br)c(O)c(CN(C)C)c12,Potency,[1],inactive
same,Potency,[6],18.6 µM (active)
CN(C)S(=O)(=O)c1ccc2c(c1)C(=Cc1cc3c([nH]1)CCCC3)C(=O)N2,Potency,[1],inactive
same,Potency,[2],inactive
same,Potency,[3],2.95 µM (active)
CC1(COc2ccc3c(c2)ncn3-c2ccc3cccc(N4CCC(N)CC4)c3n2)COC1,Potency,[1],inactive
same,Potency,[4],15.1 µM (active)
same,Potency,[6],1.83 µM (active) and 1.32 µM (active)
same,Potency,[3],2.05 µM (active) and 1.86 µM (active)
NS(=O)(=O)c1ccc(Nc2nc(OCC3CCCCC3)c3[nH]cnc3n2)cc1,Potency,[1],inactive
same,Potency,[5],26.8 µM (active)
same,Potency,[6],13.2 µM (active)
same,Potency,[3],13.2 µM (active)
CN1C(=O)C(Cc2c[nH]c3ccccc23)NC1=S (stereo not drawn),Potency,[1],inactive
same,Potency,[2],inactive
same,Potency,[6],inactive
same,Potency,[3],inactive
CN1CCN(c2ncc(-c3cc(Cl)cc(Cl)c3Cl)c(N)n2)CC1,Potency,[1],inactive
same,Potency,[2],inactive
same,Potency,[3],18.6 µM (active)
CCCCc1ccc(NS(=O)(=O)c2ccc(C)c(C(=O)N3CCN(c4cccc(C)c4C)CC3)c2)cc1,Potency,[1],inactive
same,Potency,[2],inactive
same,Potency,[3],inactive
CNC(=O)c1c(-c2ccc(F)cc2)oc2cc(N(CCO)S(C)(=O)=O)c(C3CC3)cc12,Potency,[1],inactive
same,Potency,[4],inactive
same,Potency,[5],10.7 µM (active)
same,Potency,[6],inactive
same,Potency,[3],inactive
CN[C@@H](C)[C@H]1[C@H](O)C[C@@]2(C)[C@@H]3CC[C@H]4C(C)(C)[C@@H](NC)CC[C@@]45C[C@@]35CC[C@]12C,Potency,[1],inactive
same,Potency,[2],inactive
same,"activity change, negative = viability loss",[6],5.77% [at 9.23 µM] (inactive)
same,"activity change, negative = cell killing",[3],-13.6% [at 9.23 µM] (inactive)
O=C(Nc1cccc2c(=O)cc(-c3nn[nH]n3)oc12)c1ccc(OCCCCc2ccccc2)cc1,Potency,[1],inactive
same,outcome,[7],inactive
same,Potency,[5],7.76 µM (active)
same,Potency,[6],inactive
same,Potency,[3],inactive
CNC(=O)c1cc(Oc2ccc(NC(=O)Nc3ccc(Cl)c(C(F)(F)F)c3)c(F)c2)ccn1,Potency,[1],inactive
same,Potency,[5],9.52 µM (active)
same,Potency,[6],14.5 µM (active)
O=c1cc(-c2ccc(O)c(O)c2)oc2cc(O)cc(O)c12,Potency,[1],inactive
same,Potency,[6],10.5 µM (active)
same,Potency,[3],9.34 µM (active)
same,Potency,[8],6.27 µM (active) and 5.77 µM (active) and 7.57 µM (active)
same,Potency,[9],inactive
same,Potency,[10],inactive
same,Potency,[11],inactive
same,outcome,[12],inactive
same,outcome,[13],inactive
COc1ccc(-c2cc(=O)c3c(O)cc(O[C@@H]4O[C@H](CO[C@@H]5O[C@@H](C)[C@H](O)[C@@H](O)[C@@H]5O)[C@@H](O)[C@H](O)[C@@H]4O)cc3o2)cc1O,Potency,[2],inactive
